Data taken from PubChem BioAssay (NCI).
Compounds without any hit were thinned out: in the full panel of roughly 79,000, 15% have a hit. Calls of active or inactive are those of the source. Rule as the data show it: active = growth inhibition above about 70%; inactive = the rest.

Assays:
[1] = NCI Yeast Anticancer Drug Screen. Data for the wt1 strain (AID 149);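 also: 0% = growth of vehicle-treated wt1 cultures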; conditions: S. cerevisiae wt1 strain (SPY 50644) growth inhibition, active compounds read high
Procedure, shortened: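 Yeast wt1 strain exposed to compounds; growth inhibition measured relative to vehicle-treated controls.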

[2] = NCI Yeast Anticancer Drug Screen. Data for the rad50EPP+ strain (AID 151);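 also: 0% = growth of vehicle-treated control cultures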; conditions: S. cerevisiae rad50 mutant strain, active compounds read high
Procedure, shortened: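 Genetically defined yeast (rad50EPP+, DNA damage repair alteration) is grown with compound, and inhibition of growth is expressed relative to vehicle-treated controls.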

[3] = NCI Yeast Anticancer Drug Screen. Data for the mgt1 strain (AID 153); conditions: S. cerevisiae mgt1 mutant growth inhibition, active compounds read high
Procedure, shortened: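 In the mgt1 strain, test compounds were added and growth inhibition was determined relative to vehicle-treated controls.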

[4] = NCI Yeast Anticancer Drug Screen. Data for the rad50 strain (AID 155);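 also: 0% = growth of vehicle-only cultures of the same strain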; conditions: S. cerevisiae rad50 strain growth inhibition, active compounds read high
Procedure, shortened: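 Yeast carrying a defined DNA repair defect were exposed to test compounds, and growth was compared with vehicle-treated controls to give percent inhibition.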

[5] = NCI Yeast Anticancer Drug Screen. Data for the mec2-1 strain (AID 157); conditions: S. cerevisiae mec2-1 strain, active compounds read high
Procedure, shortened: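 Each compound was tested on mec2-1 yeast, a strain altered in DNA damage repair or cell cycle control. Growth inhibition is reported relative to vehicle.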

[6] = NCI Yeast Anticancer Drug Screen. Data for the rad14 strain (AID 159);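 also: 0% = growth of vehicle-treated control cultures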; conditions: S. cerevisiae rad14 strain growth inhibition, active compounds read high
Procedure, shortened: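 Yeast cells carrying a defined DNA-repair defect were exposed to compounds, and growth inhibition was calculated relative to vehicle-treated control cultures.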

[7] = NCI Yeast Anticancer Drug Screen. Data for the sgs1 mgt1 strain (AID 161);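 also: 0% = growth of cultures given vehicle only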; conditions: S. cerevisiae sgs1 mgt1 strain, active compounds read high
Procedure, shortened: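 Read-out: growth inhibition vs vehicle controls. Cells: mutant yeast strain deficient in DNA damage repair.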

[8] = NCI Yeast Anticancer Drug Screen. Data for the CLN2oe strain (AID 163);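 also: 0% = growth of vehicle-only control cultures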; conditions: S. cerevisiae CLN2oe strain, active compounds read high
Procedure, shortened: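 First, the altered yeast strain was treated with each compound; second, its growth was measured; finally, inhibition was derived by comparison with vehicle controls.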

[9] = NCI Yeast Anticancer Drug Screen. Data for the cln2 rad14 strain (AID 165);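 also: 0% = growth equal to vehicle treated cultures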; conditions: S. cerevisiae cln2 rad14 strain, active compounds read high
Procedure, shortened: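 Test compounds were added to cln2 rad14 yeast cultures; inhibition of growth was then determined by comparison with vehicle treatment.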

[10] = NCI Yeast Anticancer Drug Screen. Data for the bub3 strain (AID 167); conditions: S. cerevisiae bub3 mutant strain, active compounds read high
Procedure, shortened: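 Compounds were applied to a genetically altered yeast strain carrying a cell-cycle control defect. Growth inhibition was scored against vehicle-treated controls.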

[11] = NCI Yeast Anticancer Drug Screen. Data for the wt2 strain (AID 169);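 also: 0% = growth of vehicle-treated yeast cultures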; conditions: S. cerevisiae wt2 strain growth inhibition, active compounds read high
Procedure, shortened: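 The panel's yeast strains carry defined changes in DNA repair or cell cycle genes. Each strain is grown with compound, and growth loss is scored relative to vehicle.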

[12] = NCI Yeast Anticancer Drug Screen. Data for the mlh1 strain (AID 171);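 also: 0% = growth of vehicle-treated control cultures of the same strain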; conditions: S. cerevisiae mlh1 strain growth inhibition, active compounds read high
Procedure, shortened: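 Inhibition values reflect reduced yeast growth in the presence of compound, referenced to vehicle controls, using a strain chosen for its alteration in DNA repair or cell cycle control.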

[13] = NCI Yeast Anticancer Drug Screen. Data for the sgs1 strain (AID 173);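 also: 0% = growth of vehicle-only control cultures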; conditions: S. cerevisiae sgs1 mutant, active compounds read high
Procedure, shortened: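 Vehicle-treated cultures served as reference for growth inhibition of a yeast strain altered in DNA damage repair or cell cycle control after compound exposure.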

[14] = NCI Yeast Anticancer Drug Screen. Data for the mlh1 rad18 strain (AID 175); conditions: S. cerevisiae mlh1 rad18 strain growth inhibition, active compounds read high
Procedure, shortened: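 Inhibition values reflect reduced growth of mutant yeast versus vehicle-treated controls following compound exposure; the mutations affect DNA damage repair.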

[15] = NCI Yeast Anticancer Drug Screen. Data for the rad18 strain (AID 177); conditions: S. cerevisiae rad18 mutant growth inhibition, active compounds read high
Procedure, shortened: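 Steps: expose repair-mutant yeast to compound; measure growth; express as inhibition relative to vehicle control.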

[16] = at 5.0 µM (retest, dose inferred, filed as 0.5)
[17] = at 50.0 µM (retest, dose inferred, filed as 5.0)

Measured: growth inhibition

CC12CCC(C1)C(C)(C)C2OC(=O)c1ccccc1N (stereo not drawn)
inactive: [1]; at 1.2 µM -1% | [1]; at 3.7 µM -1% | [1]; at 11.0 µM -4% | [1]; at 33.0 µM -13% | [1]; at 100.0 µM 14% | [2]; at 1.2 µM 6% | [2]; at 3.7 µM 5% | [2]; at 11.0 µM 0% | [2]; at 33.0 µM 7% | [2]; at 100.0 µM 1% | [3]; at 1.2 µM -3% | [3]; at 3.7 µM 0% | [3]; at 11.0 µM -5% | [3]; at 33.0 µM -9% | [3]; at 100.0 µM 5% | [4]; at 1.2 µM 9% | [4]; at 3.7 µM 6% | [4]; [16] -6% | [4]; at 11.0 µM 7% | [4]; at 33.0 µM 30% | [4]; [17] 50% | [4]; at 50.0 µM -5.6% | [4]; at 100.0 µM 61% | [5]; at 1.2 µM -1% | [5]; at 3.7 µM -2% | [5]; [16] -26% | [5]; at 11.0 µM -6% | [5]; at 33.0 µM 1% | [5]; [17] -26% | [5]; at 50.0 µM 2.7% | [5]; at 100.0 µM 39% | [6]; at 1.2 µM 7% | [6]; at 3.7 µM 2% | [6]; at 11.0 µM -6% | [6]; at 33.0 µM 4% | [6]; at 100.0 µM 17% | [7]; [16] -5% | [7]; [17] 56% | [7]; at 50.0 µM 10.8% | [8]; at 1.2 µM -1% | [8]; at 3.7 µM -2% | [8]; at 11.0 µM -3% | [8]; at 33.0 µM 14% | [8]; at 100.0 µM 61% | [9]; [16] -2% | [9]; [17] 32% | [9]; at 50.0 µM -8.95% | [10]; at 1.2 µM 0% | [10]; at 3.7 µM 3% | [10]; [16] 12% | [10]; at 11.0 µM 9% | [10]; at 33.0 µM 23% | [10]; at 50.0 µM 18% | [11]; at 1.2 µM -10% | [11]; at 3.7 µM -8% | [11]; at 11.0 µM -21% | [11]; at 33.0 µM -8% | [11]; at 100.0 µM 7% | [12]; at 1.2 µM 2% | [12]; at 3.7 µM -1% | [12]; at 11.0 µM -5% | [12]; at 33.0 µM 11% | [12]; at 100.0 µM 38% | [13]; at 1.2 µM -11% | [13]; at 3.7 µM 0% | [13]; at 11.0 µM -24% | [13]; at 33.0 µM -10% | [13]; at 100.0 µM 36% | [14]; [16] 14% | [14]; at 50.0 µM -2.55% | [15]; at 1.2 µM 3% | [15]; at 3.7 µM 5% | [15]; at 11.0 µM 4% | [15]; at 33.0 µM 9% | [15]; at 100.0 µM 54%
active: [10]; [17] 80% | [10]; at 100.0 µM 79% | [14]; [17] 82%
